Laboratory results as given in PubChem BioAssay.
Values without a mark were called inactive. For some of these results: Measured potencies and affinities stand elsewhere. Activity calls are given as the source filed them. Unless noted, the rule behind the calls is not given here.

What was measured:
[1] = antimalarial activity against Dd2 strain (AID 2302;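 active = growth inhibition above 50% at the single 2 µM test dose, taken to imply half-maximal potency below 2 µM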;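 note: 0% = DMSO untreated growth and 100% = chloroquine plus artemisinin killed control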); conditions: P. falciparum Dd2 in RBCs, LDH growth readout, 72 h; at 2 µM; stronger effect = higher value
[2] = target: L-lactate dehydrogenase (Plasmodium falciparum (isolate CDC / Honduras)) (UniProt Q27743); assay: PfLDH activity inhibition – cell lysate, 3D7 strain, counter-screen for P. falciparum growth inhibition project (AID 2304);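 note: 0% = vehicle and 100% = reference inhibitor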; conditions: P. falciparum 3D7 crude extract, LDH APAD/NBT absorbance; at 2 µM; stronger effect = higher value
Chain of L-lactate dehydrogenase (Plasmodium falciparum (isolate CDC / Honduras)) (Q27743 whole entry, looked up): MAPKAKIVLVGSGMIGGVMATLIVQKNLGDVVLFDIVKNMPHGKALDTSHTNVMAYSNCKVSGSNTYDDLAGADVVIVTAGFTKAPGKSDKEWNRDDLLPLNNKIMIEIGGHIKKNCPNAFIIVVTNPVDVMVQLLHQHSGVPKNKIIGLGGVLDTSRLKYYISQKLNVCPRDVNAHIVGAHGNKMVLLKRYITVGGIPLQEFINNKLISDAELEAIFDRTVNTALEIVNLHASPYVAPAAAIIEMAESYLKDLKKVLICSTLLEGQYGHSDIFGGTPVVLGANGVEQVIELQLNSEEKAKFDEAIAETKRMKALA

[3] = inhibition of 3D7 malaria parasite growth – strain 3D7 (AID 2306);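 note: 0% = DMSO wells and 100% = chloroquine plus artemisinin control wells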; conditions: P. falciparum 3D7 erythrocytic growth, LDH absorbance, 72 h; at 2 µM; stronger effect = higher value
[4] = target: Calcium-dependent protein kinase 1 (Plasmodium falciparum (isolate 3D7)) (UniProt P62344); assay: PfCDPK1 kinase inhibitors, biochemical, TCAMS library (AID 1159585; cut-off not given, nearly all actives have IC50 up to about 0.98 µM;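 note: inhibitors leave more ATP so luminescence rises with inhibition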); conditions: recombinant PfCDPK1, Kinase-Glo ATP depletion luminescence
Chain of Calcium-dependent protein kinase 1 (Plasmodium falciparum (isolate 3D7)) (P62344 whole entry, looked up): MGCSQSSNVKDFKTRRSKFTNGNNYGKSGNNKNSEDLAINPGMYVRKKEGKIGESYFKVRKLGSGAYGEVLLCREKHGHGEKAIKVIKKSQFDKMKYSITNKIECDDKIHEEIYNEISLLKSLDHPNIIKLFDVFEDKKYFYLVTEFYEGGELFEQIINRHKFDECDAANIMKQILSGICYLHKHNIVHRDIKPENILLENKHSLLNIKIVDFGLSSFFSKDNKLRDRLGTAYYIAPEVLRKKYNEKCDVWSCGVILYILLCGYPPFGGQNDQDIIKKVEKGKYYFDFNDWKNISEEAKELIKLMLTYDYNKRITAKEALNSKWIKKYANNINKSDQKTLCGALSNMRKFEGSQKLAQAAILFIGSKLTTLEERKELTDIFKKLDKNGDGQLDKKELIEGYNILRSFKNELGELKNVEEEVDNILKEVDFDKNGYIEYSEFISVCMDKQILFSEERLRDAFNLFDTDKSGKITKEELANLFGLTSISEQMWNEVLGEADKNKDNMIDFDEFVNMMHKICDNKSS

[5] = target: Plasmodium falciparum protein kinase 6 (PK6, PF3D7_1337100) (UniProt Q8IDW1); assay: PfPK6 kinase inhibitors, biochemical, TCAMS library (AID 1159586); conditions: recombinant PfPK6, Kinase-Glo ATP depletion luminescence
Chain of Plasmodium falciparum protein kinase 6 (PK6, PF3D7_1337100) (Q8IDW1 1-305): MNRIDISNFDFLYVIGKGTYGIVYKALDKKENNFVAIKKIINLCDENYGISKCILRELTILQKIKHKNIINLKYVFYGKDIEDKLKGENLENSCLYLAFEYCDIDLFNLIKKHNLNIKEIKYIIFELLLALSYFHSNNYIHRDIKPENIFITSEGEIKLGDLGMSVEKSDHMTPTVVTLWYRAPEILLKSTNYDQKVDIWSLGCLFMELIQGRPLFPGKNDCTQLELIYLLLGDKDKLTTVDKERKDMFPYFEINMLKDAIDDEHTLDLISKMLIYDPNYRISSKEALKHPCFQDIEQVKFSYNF

[6] = target: Protein kinase 7 (PK7), Plasmodium falciparum 3D7 (PF3D7_0213400) (UniProt Q7YTF7); assay: inhibition of Plasmodium PK7 catalytic activity – biochemical, TCAMS antimalarial set, Kinase-Glo luminescence (AID 1159587); conditions: recombinant PfPK7, Kinase-Glo ATP depletion luminescence
Chain of Protein kinase 7 (PK7), Plasmodium falciparum 3D7 (PF3D7_0213400) (Q7YTF7 1-343): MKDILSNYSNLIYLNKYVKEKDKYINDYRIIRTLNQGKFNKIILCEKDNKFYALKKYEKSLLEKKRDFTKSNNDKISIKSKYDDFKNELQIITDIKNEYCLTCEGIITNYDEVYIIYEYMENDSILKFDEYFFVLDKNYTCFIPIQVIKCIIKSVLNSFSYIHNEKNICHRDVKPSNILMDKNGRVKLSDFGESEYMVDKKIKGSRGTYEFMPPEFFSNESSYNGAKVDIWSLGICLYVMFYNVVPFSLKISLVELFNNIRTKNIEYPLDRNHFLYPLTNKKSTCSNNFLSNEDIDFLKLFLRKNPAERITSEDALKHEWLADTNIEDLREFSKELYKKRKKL

[7] = target: Calcium-dependent protein kinase 4 (Plasmodium falciparum (isolate 3D7)) (UniProt Q8IBS5); assay: PfCDPK4 kinase inhibitors, biochemical, TCAMS library (AID 1159588; cut-off not given, nearly all actives have IC50 up to about 0.91 µM); conditions: recombinant PfCDPK4, Kinase-Glo ATP depletion luminescence
Chain of Calcium-dependent protein kinase 4 (Plasmodium falciparum (isolate 3D7)) (Q8IBS5 whole entry, looked up): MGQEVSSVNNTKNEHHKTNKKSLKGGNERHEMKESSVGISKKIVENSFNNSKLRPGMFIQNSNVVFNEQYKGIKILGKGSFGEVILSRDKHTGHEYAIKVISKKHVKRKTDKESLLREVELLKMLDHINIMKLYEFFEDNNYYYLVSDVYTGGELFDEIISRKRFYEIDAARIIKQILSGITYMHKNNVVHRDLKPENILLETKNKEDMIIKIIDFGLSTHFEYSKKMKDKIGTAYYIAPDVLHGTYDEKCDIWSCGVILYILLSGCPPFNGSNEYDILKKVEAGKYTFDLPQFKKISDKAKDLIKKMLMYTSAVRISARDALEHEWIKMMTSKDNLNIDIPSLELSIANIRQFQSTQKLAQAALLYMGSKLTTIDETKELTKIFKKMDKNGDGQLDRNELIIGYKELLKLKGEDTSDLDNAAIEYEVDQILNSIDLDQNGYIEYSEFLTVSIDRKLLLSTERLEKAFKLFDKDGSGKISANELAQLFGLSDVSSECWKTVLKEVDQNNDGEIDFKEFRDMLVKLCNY

With Cc1ccc2ccncc2c1N as the molecule, how does the growth inhibition [1] read?
The growth inhibition was 4%.

What about the inhibition [2] of the same molecule?
Its inhibition is -6%.

What about the growth inhibition [3] of the same molecule?
Its growth inhibition is 96% (active).

And the outcome [4]?
Its outcome is “inactive”.

What about the outcome [5] of the same molecule?
Its outcome is “inactive”.

What about the outcome [6] of the same molecule?
The outcome was “inactive”.

What about the outcome [7] of the same molecule?
Its outcome is “inactive”.

Which results are given for Cc1[nH]c(C)c(-c2ccc(Oc3ccc(Cl)c(Cl)c3)cc2)c(=O)c1Br?
growth inhibition [1]: 96% (active); inhibition [2]: -1%; growth inhibition [3]: 97% (active); outcome [4]: inactive; outcome [5]: inactive; outcome [6]: inactive; outcome [7]: inactive

Which results are given for COc1cccc2c(O)c(CNC3CCCCC3)ccc12?
growth inhibition [1]: 98% (active); inhibition [2]: 3%; growth inhibition [3]: 100% (active); outcome [4]: inactive; outcome [5]: inactive; outcome [6]: inactive; outcome [7]: inactive

Which growth inhibition [1] does the source give for Cc1[nH]c(C)c(-c2ccc(S(=O)(=O)c3ccc(Cl)cc3)cc2)c(=O)c1Br here?
Its growth inhibition is 97% (active).

What about the inhibition [2] of the same molecule?
The inhibition was 5%.

What about the growth inhibition [3] of the same molecule?
The growth inhibition was 97% (active).

What about the outcome [4] of the same molecule?
Its outcome is “inactive”.

And the outcome [5]?
The outcome was “inactive”.

And the outcome [6]?
Its outcome is “inactive”.

And the outcome [7]?
The outcome was “inactive”.

For CCOc1cc2ncnc(Nc3ccc(OCc4ccccc4OC)c(OC)c3)c2cc1OCC, which growth inhibition [1] is on record?
Its growth inhibition is 52% (active).

And the inhibition [2]?
The inhibition was -5%.

And the growth inhibition [3]?
The growth inhibition was 97% (active).

And the outcome [4]?
Its outcome is “inactive”.

And the outcome [5]?
The outcome was “inactive”.

And the outcome [6]?
The outcome was “inactive”.

And the outcome [7]?
Its outcome is “inactive”.

Which growth inhibition [1] does the source give for CCCCc1cc(Cc2cnc(N)nc2N)cc(OC)c1OC here?
Its growth inhibition is -1%.

And the inhibition [2]?
The inhibition was 3%.

What about the growth inhibition [3] of the same molecule?
The growth inhibition was 86% (active).

And the outcome [4]?
Its outcome is “inactive”.

And the outcome [5]?
The outcome was “inactive”.

What about the outcome [6] of the same molecule?
The outcome was “inactive”.

And the outcome [7]?
Its outcome is “inactive”.

With COc1ccc(Cc2c(Cl)nc3nc(N)nc(N)c3c2C)cc1 as the molecule, how does the growth inhibition [1] read?
Its growth inhibition is 3%.

What about the inhibition [2] of the same molecule?
Its inhibition is 6%.

What about the growth inhibition [3] of the same molecule?
Its growth inhibition is 94% (active).

What about the outcome [4] of the same molecule?
The outcome was “inactive”.

And the outcome [5]?
The outcome was “inactive”.

What about the outcome [6] of the same molecule?
Its outcome is “inactive”.

What about the outcome [7] of the same molecule?
Its outcome is “inactive”.

With CCN(C)C(=O)n1ncc2c3c(N)nc(N)nc3ccc21 as the molecule, how does the growth inhibition [1] read?
The growth inhibition was 0%.

What about the inhibition [2] of the same molecule?
Its inhibition is 6%.

And the growth inhibition [3]?
Its growth inhibition is 95% (active).

What about the outcome [4] of the same molecule?
The outcome was “inactive”.

And the outcome [5]?
The outcome was “inactive”.

And the outcome [6]?
Its outcome is “inactive”.

What about the outcome [7] of the same molecule?
Its outcome is “inactive”.

Which growth inhibition [1] does the source give for Nc1nc(Cc2ccc(Cl)cc2)nc(Cc2ccc(Cl)cc2)n1 here?
Its growth inhibition is -2%.

What about the inhibition [2] of the same molecule?
The inhibition was 2%.

And the growth inhibition [3]?
Its growth inhibition is 85% (active).

What about the outcome [4] of the same molecule?
Its outcome is “inactive”.

What about the outcome [5] of the same molecule?
The outcome was “inactive”.

And the outcome [6]?
Its outcome is “inactive”.

And the outcome [7]?
The outcome was “inactive”.

Which results are given for CCOc1cc(OCC)c2ccccc2c1CNCCCCCCNCc1c(OCC)cc(OCC)c2ccccc12?
growth inhibition [1]: 89% (active); inhibition [2]: 2%; growth inhibition [3]: 101% (active); outcome [4]: inactive; outcome [5]: inactive; outcome [6]: inactive; outcome [7]: inactive

Which growth inhibition [1] does the source give for CCc1ccc(Cc2cnc3nc(N)nc(N)c3c2C)cc1CC here?
Its growth inhibition is -1%.

And the inhibition [2]?
The inhibition was 6%.

And the growth inhibition [3]?
The growth inhibition was 97% (active).

What about the outcome [4] of the same molecule?
Its outcome is “inactive”.

What about the outcome [5] of the same molecule?
The outcome was “inactive”.

And the outcome [6]?
The outcome was “inactive”.

What about the outcome [7] of the same molecule?
The outcome was “inactive”.

For CCCCSc1ccc(CNCCCCCCNCc2ccc(SCCCC)c3ccccc23)c2ccccc12, which growth inhibition [1] is on record?
Its growth inhibition is 48%.

And the inhibition [2]?
The inhibition was 0%.

What about the growth inhibition [3] of the same molecule?
The growth inhibition was 94% (active).

What about the outcome [4] of the same molecule?
Its outcome is “inactive”.

What about the outcome [5] of the same molecule?
Its outcome is “inactive”.

What about the outcome [6] of the same molecule?
Its outcome is “inactive”.

And the outcome [7]?
The outcome was “inactive”.

With CCN(CC)CCCC(C)Nc1ccnc2cc(C#N)ccc12 (stereo not given) as the molecule, how does the growth inhibition [1] read?
Its growth inhibition is 80% (active).

And the inhibition [2]?
The inhibition was -1%.

And the growth inhibition [3]?
Its growth inhibition is 100% (active).

And the outcome [4]?
The outcome was “inactive”.

What about the outcome [5] of the same molecule?
The outcome was “inactive”.

What about the outcome [6] of the same molecule?
The outcome was “inactive”.

And the outcome [7]?
The outcome was “inactive”.

What does the source list for Cn1c(=N)cc(-c2cccc(I)c2)c2c(=O)[nH]c(N)nc21?
growth inhibition [1]: 75% (active); inhibition [2]: 6%; growth inhibition [3]: 89% (active); outcome [4]: inactive; outcome [5]: inactive; outcome [6]: inactive; outcome [7]: inactive

What does the source list for CCOc1ccc(CNCCCCCCNCc2ccc(OCC)c3ccccc23)c2ccccc12?
growth inhibition [1]: 75% (active); inhibition [2]: -4%; growth inhibition [3]: 101% (active); outcome [4]: inactive; outcome [5]: inactive; outcome [6]: inactive; outcome [7]: inactive

With Cc1[nH]c(C)c(-c2ccc(-c3ccc(F)cc3)cc2)c(=O)c1Cl as the molecule, how does the growth inhibition [1] read?
The growth inhibition was 96% (active).

And the inhibition [2]?
Its inhibition is -2%.

What about the growth inhibition [3] of the same molecule?
Its growth inhibition is 96% (active).

What about the outcome [4] of the same molecule?
The outcome was “inactive”.

What about the outcome [5] of the same molecule?
Its outcome is “inactive”.

And the outcome [6]?
Its outcome is “inactive”.

And the outcome [7]?
Its outcome is “inactive”.

Which growth inhibition [1] does the source give for CCCCC#Cc1cnc2nc(N)[nH]c(=O)c2n1 here?
Its growth inhibition is 2%.

And the inhibition [2]?
The inhibition was 0%.

What about the growth inhibition [3] of the same molecule?
The growth inhibition was 89% (active).

And the outcome [4]?
The outcome was “inactive”.

And the outcome [5]?
The outcome was “inactive”.

And the outcome [6]?
The outcome was “inactive”.

And the outcome [7]?
Its outcome is “inactive”.

With CCCc1cc(OC)c(CC2c3cc(O)c(Cl)cc3C(c3ccccc3)CN2C)cc1OC (stereo not given) as the molecule, how does the growth inhibition [1] read?
Its growth inhibition is 100% (active).

And the inhibition [2]?
The inhibition was 4%.

And the growth inhibition [3]?
Its growth inhibition is 100% (active).

And the outcome [4]?
Its outcome is “inactive”.

And the outcome [5]?
The outcome was “inactive”.

And the outcome [6]?
Its outcome is “inactive”.

And the outcome [7]?
Its outcome is “inactive”.

With c1ccc2c(c1)cc(CNCCCN1CCN(CCCNCc3cc4ccccc4c4ccccc34)CC1)c1ccccc12 as the molecule, how does the growth inhibition [1] read?
The growth inhibition was 98% (active).

What about the inhibition [2] of the same molecule?
Its inhibition is 2%.

What about the growth inhibition [3] of the same molecule?
The growth inhibition was 101% (active).

And the outcome [4]?
Its outcome is “inactive”.

And the outcome [5]?
The outcome was “inactive”.

What about the outcome [6] of the same molecule?
Its outcome is “inactive”.

What about the outcome [7] of the same molecule?
Its outcome is “inactive”.

Which results are given for CC(C)n1c(C(C)(C)C)cc2c3c(N)nc(N)nc3ccc21?
growth inhibition [1]: 99% (active); inhibition [2]: -3%; growth inhibition [3]: 100% (active); outcome [4]: inactive; outcome [5]: inactive; outcome [6]: inactive; outcome [7]: inactive

Which results are given for Oc1c(CNC2CCCCC2)cc(Cl)c2ccccc12?
growth inhibition [1]: 101% (active); inhibition [2]: 0%; growth inhibition [3]: 98% (active); outcome [4]: inactive; outcome [5]: inactive; outcome [6]: inactive; outcome [7]: inactive

Which growth inhibition [1] does the source give for CCOc1cc2ncnc(Nc3ccc(OCc4c(Cl)cccc4Cl)c(OC)c3)c2cc1OCC here?
The growth inhibition was 12%.

And the inhibition [2]?
The inhibition was 5%.

What about the growth inhibition [3] of the same molecule?
The growth inhibition was 89% (active).

What about the outcome [4] of the same molecule?
Its outcome is “inactive”.

And the outcome [5]?
Its outcome is “inactive”.

And the outcome [6]?
Its outcome is “inactive”.

And the outcome [7]?
The outcome was “inactive”.

With NC(N)=NC(=O)Nc1ccc(Cl)c(C(F)(F)F)c1 as the molecule, how does the growth inhibition [1] read?
Its growth inhibition is 13%.

What about the inhibition [2] of the same molecule?
Its inhibition is 3%.

And the growth inhibition [3]?
The growth inhibition was 100% (active).

And the outcome [4]?
Its outcome is “inactive”.

And the outcome [5]?
Its outcome is “inactive”.

And the outcome [6]?
Its outcome is “inactive”.

And the outcome [7]?
The outcome was “inactive”.

Which growth inhibition [1] does the source give for Cc1[nH]c(C)c(-c2ccc(Oc3cccc(OC(F)(F)F)c3)cc2)c(=O)c1Br here?
The growth inhibition was 96% (active).

And the inhibition [2]?
The inhibition was -7%.

What about the growth inhibition [3] of the same molecule?
The growth inhibition was 100% (active).

And the outcome [4]?
The outcome was “inactive”.

What about the outcome [5] of the same molecule?
The outcome was “inactive”.

And the outcome [6]?
The outcome was “inactive”.

What about the outcome [7] of the same molecule?
Its outcome is “inactive”.

What does the source list for COc1ccc2c(=O)c(Br)c(C)[nH]c2c1?
growth inhibition [1]: 74% (active); inhibition [2]: -8%; growth inhibition [3]: 89% (active); outcome [4]: inactive; outcome [5]: inactive; outcome [6]: inactive; outcome [7]: inactive
